In PubChem BioAssay AID602198 (NMMLSC, 2012):
Entries with a potency or affinity are not part of this list. Unmarked numbers belong to inactive results. The rule behind the calls is not given here.

Experiment: V-ATPase regulators in yeast, concentration series – S. cerevisiae, pHLuorin, cherry pick 2, dose response (AID 602198)
Settings: pHLuorin vacuolar pH fluorescence; series mostly up to 33.1 µM; response (V-ATPase modulation): at the top concentration

SMILES	response (V-ATPase modulation)
O=C1Oc2ccccc2C(=O)/C1=C/c1ccccc1O	38.5%
CC1(C)CC(=O)C(C(C2=C(O)CC(C)(C)CC2=O)c2cccs2)C(=O)C1 (centres undefined)	24%
O=C(NC1CCCCC1)c1c(O)nc2sccn2c1=O	-0.55%
O=[N+]([O-])c1ccc2c(c1)-c1ccccc1C2=NO	104%
O=C(c1ccc([N+](=O)[O-])o1)N1CCN(c2nc3c(Cl)cccc3s2)CC1	25.8%
COc1ccc2nc(N3CCN(C(=O)c4ccc([N+](=O)[O-])o4)CC3)sc2c1	16.6%
CC1=NOC(=O)/C1=C\c1ccccc1	29%
O=C(O)c1ccc(/C=N/N2CCN(C3c4ccccc4-c4ccccc43)CC2)cc1	36.4%
Cc1ccc2oc(C(=O)N(C)Cc3ccc(C)o3)c(C)c2c1	11.7%
